Source: PubChem BioAssay
Shown are actives, neighbours in structure and some others; about 19% of the full set was active somewhere.
IL-1B inflam inh: qHTS for Inhibitors of Inflammasome Signaling: IL-1-beta AlphaLISA Primary Screen; 360,000 tested, 4.7% active; activity change, % at 57.5 µM; AID 743279, 2014; THP-1 LPS/ATP IL-1B secretion, AlphaLISA, 16 h; hits give low values; in the data active = activity change below about -50%; inconclusive = mostly about -30% to -49%
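Secreted IL-1B measured by AlphaLISA bead assay after 16 h compound exposure of THP-1 cells; compounds (final up to 57.5 uM) added 1 h before LPS (250 ng/mL) and ATP (1.25 mM) stimulation; lower signal means less secretion.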
TDP1 cell CPT: qHTS for Inhibitors of human tyrosyl-DNA phosphodiesterase 1 (TDP1): qHTS in cells in presence of CPT. chicken DT40 Tdp1-/-;hTDP1 cells + 20 nM CPT, ATP luminescence, 48 h. 420,000 tested, 12% active. Potency, µM (highest dose often 46.2 µM), without a hit: at the top dose activity change, negative = growth inhibition, most hits filed as inhibitors. AID 686979, 2013; note: potency is the fitted concentration of half-maximal effect; nearly all actives have a fitted effect of over 55% in size
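Cell growth measured by CellTiter-Glo luminescence after a minimum 48 h, 37 C compound exposure with 20 nM CPT in Tdp1-knockout DT40 cells stably expressing hTDP1, seeded 400/well; qHTS titration format.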
TDP1 cell noCPT: qHTS for Inhibitors of human tyrosyl-DNA phosphodiesterase 1 (TDP1): qHTS in cells in absence of CPT | DT40 Tdp1-/- hTDP1 cells, no CPT, ATP luminescence, 48 h | Potency, µM (doses to about 46.2 µM), without a hit: top-dose activity change, negative = growth inhibition, most hits filed as inhibitors | 420,000 tested, 15% active | AID 686978, 2013; note: potency is the fitted concentration of half-maximal effect; nearly all actives have a fitted effect of over 55% in size
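No-CPT arm: Tdp1-/-;hTDP1 DT40 cells (400/well) plus compounds, incubated ≥48 hr at 37 °C. Readout CellTiter-Glo luminescence.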
HT1080 IDH1KD tx: qHTS for induction of synthetic lethality in tumor cells producing 2HG: qHTS for the HT-1080-IDH1KD cell line. HT-1080 IDH1 knockdown viability, ATP luminescence, 48 h. Potency, µM (doses to about 46.1 µM), for inactives: top-dose activity, negative = toxicity, usual class: cytotoxic. 360,000 tested, 2% active;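 note: potency is the fitted concentration of half-maximal effect; 0% = DMSO wells and -100% = cell-free medium wells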
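Using the IDH1-knockdown HT-1080 line run in the same batch and compound series as the NT line, viability after 48 h at 37 °C was determined by CellTiter-Glo luminescence and expressed as % activity.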
HT1080NT lethal: qHTS for induction of synthetic lethality in tumor cells producing 2HG: qHTS for the HT-1080-NT fibrosarcoma cell line | 360,000 tested, 1.6% active | Potency, µM (top dose mostly 46.1 µM), inactives show top-dose activity, negative = less viability, usual class: cytotoxic | HT-1080-NT fibrosarcoma viability, CellTiter-Glo ATP luminescence, 48 h;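 note: NT is the 2HG producing partner of a matched IDH1 knockdown line; potency is the fitted concentration of half-maximal effect; 0% = DMSO-treated cells and -100% = media-only wells without cells; nearly all actives have a fitted effect of over 55% in size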
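Read-out is CellTiter-Glo luminescence after 10 minutes at room temperature, following 48 hours' compound treatment of HT-1080-NT cells (750 cells/well, RPMI, 5% FBS, 37 degrees C).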
Numbers without * were called inactive; ? = inconclusive; · = no result given. Unless noted, calls come from the whole dose curve; as a rule, active = well fitted curve in the direction sought with a large enough effect; inconclusive = small, poorly fitted or top-dose-only effect, or another doubt; inactive = no such curve, though single readings can be large; an effect the other way counts as inactive or inconclusive. Unless noted, % is set by controls: 0 for no effect and ±100 for the full control effect.

SMILES | IL-1B inflam inh | TDP1 cell CPT | TDP1 cell noCPT | HT1080 IDH1KD tx | HT1080NT lethal
Cc1noc(C)c1S(=O)(=O)N1CCC(C(=O)N2CCN(c3ccccc3Cl)CC2)CC1 | -6 | ? | 21µM* | -5% | -1%
Cc1cccnc1NC(=O)c1ccc([N+](=O)[O-])o1 | ? | ? | ? | 16% | -1%
CN(C)CCn1c(=O)n(Cc2ccccc2)c(=O)c2c3c(sc21)CCCCC3 | -64* | -7% | ? | ? | ?
COC(=O)c1ccc(COn2nnc3ccccc32)cc1 | 38 | -5% | -5% | -12% | -3%
COCCNc1ccc([N+](=O)[O-])cc1C(=O)Nc1cccc(C)n1 | 0 | 13µM* | ? | -11% | 0%
COc1ccccc1C(=O)Nc1cccc(NC(=O)c2ccccc2C)c1 | -70* | ? | ? | -12% | 8%
CN1CCc2c(sc3c2c(=O)n(-c2ccccc2)c2n[nH]c(=S)n32)C1 | 2 | -12% | -13% | -8% | -5%
Cc1cccc(OC2CCN(Cc3c(C(=O)N4CCCC4)nc4ccccn34)CC2)c1 | 3 | ? | ? | -12% | -7%
O=C(CCN1C(=O)/C(=C/c2cccs2)SC1=S)N1CCCCC1 | -104* | 5.8µM* | 7.3µM* | ? | ?
O=C(CSc1ncnc2ccccc12)NCc1ccco1 | 2 | -6% | -19% | 23% | 20%
CN(C)CCCN(C(=O)CCOc1ccccc1)c1nc2ccc(F)cc2s1 | -86* | 2.9µM* | 2.9µM* | 21µM* | 18µM*
Cc1nn(-c2ccccc2)c2c1N(CC(=O)N1CCN(c3cccc(Cl)c3)CC1)C(=O)CS2 | · | ? | 21µM* | · | ·
CCOC(=O)c1c(C)[nH]c(C(=O)OC(C)C(=O)Nc2ccc(C)cc2)c1C (stereo unspecified) | -5 | -27% | -23% | 6% | 10%
COCCNC(=S)N/N=C(\C)c1ccc(C)c([N+](=O)[O-])c1 | -65* | 1.3µM* | 1.5µM* | -2% | 7%
Cc1[nH]n(-c2ccccc2)c(=O)c1/C=N/NC(=O)c1ccccc1F | 27 | 6.5µM* | 5.2µM* | ? | ?
Clc1ccc(SCCOCCN2CCOCC2)cc1 | -2 | -28% | ? | -1% | 0%
C#CCCc1ccccc1/C=[N+](/C)[O-] | 49 | 23µM* | ? | -1% | -6%
COc1ccc(-c2ccc(C(=O)Nc3cccc(C(F)(F)F)c3)c3occc23)c(C)c1 | -3 | 23µM* | 21µM* | -27% | -11%
COc1ccc(CCNc2ncnc3sccc23)cc1OC | -8 | 0.16µM* | 0.29µM* | ? | ?
Cc1ccc2nc(-c3ccc(C)c(NC(=O)COc4ccccc4Cl)c3)oc2c1 | · | -27% | 12% | · | ·
CC(C)C[C@@H](CN1CCCC1CN1C(=S)NC[C@@H]1Cc1ccc(O)cc1)N1C[C@H](Cc2ccc(O)cc2)N(CC2CCCCC2)C1=S (stereo partly specified) | -87* | 21µM* | 15µM* | ? | 18µM*
Cc1ccc(S(=O)(=O)N2CCOCC2)cc1N/N=C(\C#N)c1nc2ccccc2[nH]1 | 2 | ? | 26µM* | -11% | -5%
CC(=O)N(Cc1ccccc1)c1nc(-c2ccccc2)cs1 | -18 | 1% | ? | -9% | -1%
Cc1cccc(-c2noc(-c3ccccc3NC(=O)C3CC(=O)N(c4ccccc4C)C3)n2)c1 (stereo unspecified) | · | 23µM* | 15µM* | · | ·
c1ccc2c(c1)[nH]c1c(N3CCCC3)ncnc12 | -6 | 5.8µM* | 5.2µM* | -11% | -12%
